Experimental findings from PubChem BioAssay (NCATS) are described below.

Test [1] addresses Glutathione peroxidase 1 (Homo sapiens) (UniProt P07203). Put plainly: Primary qHTS Assay for Inhibitors of Recombinant Selenoprotein Glutathione Peroxidase 1 (GPX1) (AID 1845191). Further: nearly all actives have a fitted effect of over 65% in size. The essentials:
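Recombinant GPX1 (10 nM final) was preincubated with compound for 30 min at room temperature, then reacted with 1 mM GSH, 0.5 mM CHP, 0.5 mM NADPH and 100 nM glutathione reductase; NADPH fluorescence (340/450 nm) was read at 0 and 15 min.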
A general note: In qHTS, concentration-response curves come from the screen itself.

The target in test [2] is Phospholipid hydroperoxide glutathione peroxidase GPX4 (Homo sapiens) (UniProt P36969). The test is described as follows: Primary qHTS Assay for Inhibitors of Recombinant Selenoprotein Glutathione Peroxidase 4 (GPX4) (AID 1845192). Further: nearly all actives have a fitted effect of over 65% in size. Put shortly:
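GR-coupled readout: 100 nM GR, 1 mM GSH, 0.5 mM NADPH; NADPH fluorescence (ex 340/em 450 nm) read at t=0 and after 15 min RT. GPX4 200 nM, preincubated 30 min with compound; substrate 0.5 mM CHP.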

Test [3] in a line: Quantitative High-Throughput drug screen in 47 multiple myeloma cell lines against the NCATS MIPE library collection: EJM_DSMZ cell viability assay (AID 1918926; further: nearly all actives have a fitted effect of over 30% in size; further: potency means the concentration at half of the fitted maximal effect). Put shortly:
(§1)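 CellTiter-Glo ATP luminescence gave viability after 48 h compound treatment at 37C of 500 multiple myeloma cells per well. Normalisation used DMSO-only wells as 100% and media-only wells as 0% viability; primary qHTS of approved and investigational drugs.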

Test [4] can be described thus: Quantitative High-Throughput drug screen in 47 multiple myeloma cell lines against the NCATS MIPE library collection: AMO1_DSMZ cell viability assay (AID 1918927; further: nearly all actives have a fitted effect of over 30% in size; further: potency means the concentration at half of the fitted maximal effect). The essentials: as §1
The nature of test [5]: Quantitative High-Throughput drug screen in 47 multiple myeloma cell lines against the NCATS MIPE library collection: Delta47_JCRB cell viability assay (AID 1918925; further: nearly all actives have a fitted effect of over 45% in size; further: potency means the concentration at half of the fitted maximal effect). Put shortly: as §1
Test [6] can be described thus: Quantitative High-Throughput drug screen in 47 multiple myeloma cell lines against the NCATS MIPE library collection: FR4_PLB cell viability assay (AID 1918924; further: potency means the concentration at half of the fitted maximal effect; nearly all actives have a fitted effect of over 35% in size). The essentials: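 Viability readout: CellTiter-Glo luminescence following 5 min room-temperature incubation with reagent. Prior exposure: 48 h, 37C, humidified 5% CO2, 500 cells per well.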

Inconclusive results are not listed. Activity calls are given as the source filed them. The call rests on the fitted dose curve; in most records, active means well fitted curve in the direction sought with a large enough effect; inconclusive means small, poorly fitted or top-dose-only effect, or another doubt; inactive means no such curve, though single readings can be large; an effect the other way counts as inactive or inconclusive.

Chain of Glutathione peroxidase 1 (Homo sapiens) (P07203 whole entry, looked up): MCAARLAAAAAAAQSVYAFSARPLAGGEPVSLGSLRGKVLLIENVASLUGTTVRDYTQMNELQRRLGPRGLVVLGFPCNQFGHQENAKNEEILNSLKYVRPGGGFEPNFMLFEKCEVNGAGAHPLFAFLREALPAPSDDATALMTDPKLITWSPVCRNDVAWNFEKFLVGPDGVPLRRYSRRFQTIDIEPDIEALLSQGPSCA
Chain of Phospholipid hydroperoxide glutathione peroxidase GPX4 (Homo sapiens) (P36969 whole entry, looked up): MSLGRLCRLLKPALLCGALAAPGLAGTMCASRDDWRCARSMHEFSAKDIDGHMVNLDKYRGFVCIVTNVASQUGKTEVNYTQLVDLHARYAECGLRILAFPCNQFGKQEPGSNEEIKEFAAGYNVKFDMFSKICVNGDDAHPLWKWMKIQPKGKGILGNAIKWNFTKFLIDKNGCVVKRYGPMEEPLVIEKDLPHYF

As to `CCCCOc1ccc(CC(=O)NO)cc1`, the Potency entry in test [1] and in test [2] was “inactive” each time. The Potency in test [3] is 5.26 µM (active); in test [4] it was 11.8 µM (active).

Consider `CCc1cc(C(N)=S)ccn1`, for which the Potency entry in test [1], in test [2], in test [3] and in test [4] was “inactive” each time.

Turning to `CCOC(=O)[C@H](CCc1ccccc1)N[C@H]1CS[C@H](c2cccs2)CN(CC(=O)O)C1=O`, the Potency result in test [1] and in test [2] was “inactive” throughout. Besides, the Potency in test [5] is 2.96 µM (active); in test [4], 1.32 µM (active).

Turning to `CCCCCCNC(=O)n1cc(F)c(=O)[nH]c1=O`, the Potency entry in test [1], in test [2] and in test [3] was “inactive” in each case.

For the compound `CCOC(=O)[C@H](CCc1ccccc1)N[C@H]1CCc2ccccc2N(CC(=O)O)C1=O`, the Potency result in test [1] and in test [2] was “inactive” in each case. For the same compound, the Potency is 20.9 µM (active) in test [5], 23.5 µM (active) in test [3] and 7.43 µM (active) in test [4].

Turning to `CN(C)CCc1c[nH]c2ccc(CS(=O)(=O)N3CCCC3)cc12`, the Potency entry in test [1], in test [2], in test [5], in test [3] and in test [4] was “inactive” throughout.

On to `CNCC[C@H](Oc1cccc2ccccc12)c1cccs1`, for which the Potency entry in test [2] was “inactive”. Besides, the Potency is 3.72 µM (active) in test [6], 2.35 µM (active) in test [5], 0.935 µM (active) in test [3] and 26.4 µM (active) in test [4].

Take `C[C@@H](CN1CC(=O)NC(=O)C1)N1CC(=O)NC(=O)C1`: the Potency result in test [1], in test [2] and in test [3] was “inactive” throughout.
